TGFb inhibitor = blocks TGF-b signaling; Potency, µM (top dose mostly 46.1 µM), without a hit: at the top dose activity, negative = inhibition, hits mostly inhibitors; HepG2 CAGA-GFP TGF-b/SMAD3 reporter, GFP fluorescence, 18 h; TGF-beta stimulated, 500 pg/mL final; 410,000 tested, 1.2% active; further: on the % scale 0 is the no-effect control and ±100 the full control effect; nearly all actives have a fitted effect of over 65% in size
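Smad-responsive CAGA-GFP expression was quantified in HEPG2 cells exposed to compounds and 500 pg/mL final TGF-beta for 18 h at 37 degrees C; unstimulated wells defined full inhibition.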
A549 tox = counter-screen for Nrf2 inhibitors: cytotoxicity in A549 cells; A549 ARE-Fluc cells, CellTiter-Fluor viability, 18-24 h; Potency, µM (highest dose often 46 µM), inactives show at the highest dose activity change, negative = cytotoxicity, hits mostly inhibitors; 390,000 tested, 0.16% active; further: on the % scale 0 is the no-effect control and ±100 the full control effect
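Cytotoxicity counterscreen: CellTiter-Fluor fluorescence was measured in A549 ARE_Fluc cells after 18-24 h of compound exposure in a concentration series. The subsequent BugLite luminescent read reports ARE-luciferase activity.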
HepG2 tox = kills HepG2 cells in TGF-b inhibitor counter-screen; HepG2 CAGA-GFP viability, ATP luminescence, 18 h; Potency, µM (titrated, usually from 46.1 µM), without a hit: at the highest dose activity change, negative = cytotoxicity, actives largely listed as cytotoxic; 410,000 tested, 0.76% active; AID 588856
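HepG2 CAGA-GFP cells (1000/well, DMEM with 1% FBS) received compound, then TGF-beta at 500 pg/mL final, and were incubated 18 hours at 37 degrees C. Viability was read by CellTiter-Glo luminescence. Media-only wells were set as complete cell-killing and DMSO as no toxicity.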
Nrf2 block = blocks Nrf2 signaling. A549 ARE-Fluc reporter, luciferase luminescence, 18-24 h. Potency, µM (titrated, usually from 46 µM), for inactives: at the highest dose activity change, negative = inhibition, usual class: inhibitors. 360,000 tested, 2.1% active; further: on the % scale 0 is the no-effect control and ±100 the full control effect; nearly all actives have a fitted effect of over 60% in size
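Concentration-response testing used A549 ARE_Fluc cells at 5000 cells/well. Following an 18-24 h compound incubation, viability was read by fluorescence (Ex 405/Em 525) and luciferase output by luminescence.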
ATXN viability = viability counter-screen for ATXN expression inhibitors; S2 cells (HEK-293 line with an ATXN2-luciferase reporter) viability, CellTiter-Fluor protease fluorescence, 24 h; 400,000 tested, 0.49% active; Potency, µM (series often up to 56.7 µM), hits mostly cytotoxic; AID 651635; further: nearly all actives have a fitted effect of over 40% in size
ATXN2 expr inh = inhibitors of ATXN2 expression. HEK-293 ATXN2-luciferase reporter, luminescence, 24 h. 360,000 tested, 0.72% active. Potency, µM (top dose mostly 57 µM), for inactives: at the top dose activity change, negative = inhibition, hits mostly inhibitors; further: on the % scale 0 is the no-effect control and ±100 the full control effect; nearly all actives have a fitted effect of over 55% in size
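ATXN2-luciferase reporter cells (luciferase flanked by upstream and downstream ATXN2 gene portions) were treated 24 h at 37 °C with compounds at up to 57 uM. SteadyGlo luminescence gave expression; GF-AFC fluorescence gave viability.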
Active calls of the source: *; i = inactive; ? = inconclusive; / = no result given; [ ] = remark or other dose. Most compounds without a hit are left out; they make up all but 3.8% or so of the library. The call rests on the fitted dose curve; in most records, active means well fitted curve in the direction sought with a large enough effect; inconclusive means small, poorly fitted or top-dose-only effect, or another doubt; inactive means no such curve, though single readings can be large; an effect the other way counts as inactive or inconclusive. Potency means the concentration at half of the fitted maximal effect.

SMILES | TGFb inhibitor | A549 tox | HepG2 tox | Nrf2 block | ATXN viability | ATXN2 expr inh
CN1C(=O)NC(=O)/C(=C\C=C\c2ccccc2[N+](=O)[O-])C1=O | 11µM* | -16% | -19% | ? | 28µM* | 32µM*
Cc1ccc(NC(=O)COc2ccc(-c3nn(C)c(=O)c4ccccc34)cc2)cc1 | ? | -6% | -12% | ? | i | -12%
CC(C)CCn1c(=O)c(C(=O)Nc2ccccc2S(N)(=O)=O)c(O)c2ccccc21 | 20µM* | ? | -16% | ? | i | -37%
CC(=O)N1CCN(c2ccc(OC[C@H]3CO[C@](Cn4ccnc4)(c4ccc(Cl)cc4Cl)O3)cc2)CC1 | ? | -1% | -59% | 18µM* | ? | ?
Oc1ccc2c3c1O[C@H]1[C@@H](O)C=C[C@H]4[C@H](C2)NCC[C@@]341 | / | / | / | / | i | /
CCOC(=O)[C@]12Cc3ccc(C)cc3[C@H]1N(C1CCCCC1)C(=O)c1ccccc12 | / | / | / | / | 13µM* | 11µM*
Cc1ccc(/C=C2\C(=O)NC(=S)N(c3ccccc3F)C2=O)s1 | ? | -19% | -109% | -21% | ? | 32µM*
COC(=O)C1=C(c2ccc(S(C)(=O)=O)cc2)C[C@@H]2CC[C@H]1N2C(=O)NCc1ccc(C(F)(F)F)cc1 | -4% | 0% | -1% | -21% | i | -1%
CCCOc1ccc(C(=O)Nc2ccc(-c3cc4ccccc4oc3=O)c(C)c2)cc1 | -28% | -7% | -22% | 5.8µM* | ? | ?
CCN(CC)C(=O)[C@@H]1C=C2c3cccc4[nH]cc(c34)C[C@H]2N(C)C1 | / | / | / | / | ? | -17%[222 µM]
CN(C)c1ccc(/C=C/C=C/c2sc3ccccc3[n+]2C)cc1 | 8.9µM* | -12% | -20% | ? | ? | ?
COc1ccc(CNCCc2c[nH]c3ccccc23)c(OC)c1C | -29% | ? | -59% | -3% | ? | -31%
Fc1cc(Br)ccc1CBr | / | / | / | / | i | 12%
Nc1c(C(=O)Nc2ccc(Cl)cc2)sc2nc3c(cc12)N1CCC3CC1 | 4% | -5% | -40% | ? | / | -6%
Cc1ccc(NC(=O)c2cc(S(=O)(=O)N3CCOCC3)c(Cl)cc2Cl)cc1 | ? | 1% | -29% | ? | ? | ?
CCOC(=O)[C@]12Cc3c(cc(OC)c(OC)c3OC)[C@H]1N(C)C(=O)c1cc(OC)ccc12 | / | / | / | / | / | 11µM*
Cc1ccc(Cl)cc1N1CCN(C(=O)c2cn(CC(C)C)c(=O)c3c2c2ccccc2n3C)CC1 | 0% | -5% | 1% | -10% | ? | ?
CN(Cc1ccccc1)C(=O)Cn1c(=O)oc2cc(S(=O)(=O)NCc3ccccc3)ccc21 | -29% | -5% | -32% | 18µM* | i | -14%
Oc1ccc(-[n+]2c(-c3ccccc3)cc(-c3ccccc3)cc2-c2ccccc2)cc1 | ? | -11% | -35% | -21% | ? | 13µM*
Cc1oc(-c2ccc(Cl)cc2)nc1CN1C(=O)CN=C(c2ccccc2)c2ccccc21 | 20µM* | -9% | -94% | 1% | ? | ?
CCC12CN3CCN(CC(C3)/C1=N/NC(=O)c1ccncc1)C2 | 1.1µM* | 4% | 8% | 6% | i | -11%
CCN(CC)C(=O)c1ccc(NC(=O)CCn2nc(-c3ccc(Cl)cc3)c3ccccc3c2=O)cc1 | ? | -15% | 8% | 26µM* | ? | ?
CC(=O)O[C@H]1C[C@@H]2OC3C=C(C)CCC3(C)[C@@]1(C)[C@@]21CO1 (stereo partly specified) | 1.3µM* | / | 2% | 6.5µM* | ? | ?
c1ccc2c(c1)-c1cccc3cccc-2c13 | -2% | 1% | -6% | -3% | i | -4%
CN(C)CCO | / | / | / | / | i | /
SMILES | TGFb inhibitor | A549 tox | HepG2 tox | Nrf2 block | ATXN viability | ATXN2 expr inh
[Hg+][c]1ccccc1 | 0.32µM* | / | 0.56µM* | / | / | /
COC(=O)C1=C(c2ccc(-c3ccccc3)c(F)c2)C[C@@H]2CC[C@H]1N2C(=O)NCCOc1ccccc1 | ? | ? | -5% | 18µM* | ? | 0%
C#CCOC(C(=O)OCCN(C)C)(c1ccccc1)c1ccccc1 | / | / | / | / | i | 19%
O=C1NCN(c2ccccc2)C12CCN(C(c1cc3ccccc3o1)c1nnnn1C1CCCC1)CC2 (stereo unspecified) | ? | / | 0% | / | ? | ?
COc1ccc(CC(=O)N2C[C@H]3C[C@@H](C2)c2cccc(=O)n2C3)cc1 | 14% | 3% | 5% | 0% | i | 4%
CCOC(=O)[C@]12Cc3ccccc3[C@H]1N(CCC(=O)OC)C(=O)c1ccccc12 | / | / | / | / | ? | -14%
Cc1cccc(CN2C(=O)CN=C(c3ccccc3)c3ccccc32)c1 | -23% | -10% | -1% | / | / | /
N#CC1c2ccccc2-n2nncc2CN1S(=O)(=O)c1cc(Cl)cc(Cl)c1 (stereo unspecified) | 3% | 2% | 2% | -7% | i | 0%
Cc1nnc2n1-c1sc(CCc3ccc(CC(C)C)cc3)cc1C(c1ccccc1Cl)=NC2C (stereo unspecified) | / | / | / | / | 32µM* | 35µM*
Oc1ccc(Cl)cc1Cc1ccccc1 | ? | 1% | -29% | -2% | ? | ?
C=CC[C@@H](CC(=O)N(CCO)Cc1ccccc1)C(=O)NC[C@@H](OC(=O)[C@@H](CC=C)CC(=O)OC(C)(C)C)c1ccccc1 | -24% | -27% | -14% | ? | 20µM* | ?
Cc1cc(N(C)C)ccc1N=Nc1ccc(N)cc1 | 0% | ? | 5% | -3% | ? | 48%
C[C@]12CC[C@H](O)CC1=CCC1C2CC[C@@]2(C)C1C[C@@H](O)[C@@H]2O (stereo partly specified) | 13% | 9% | -1% | 12% | i | 5%
COc1ccc(CC(=O)NC(=S)NNC(=O)COc2c(C)cccc2C)cc1 | -12% | 1% | -16% | ? | i | -35%
